Most compounds without a hit are left out; they make up all but 3.5% or so of the library.
GPR151 activ: human GPR151 activation. Q8TDV0. PathHunter beta-arrestin GPR151 cells, luminescence. activation, % at 11.2 µM. 1% of 650,000 active. AID 1508602; in the data active = activation above about 4.9%;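 note: 0% = median of compound wells and 100% = cells with positive control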
Target sequence (Q8TDV0 whole entry, looked up): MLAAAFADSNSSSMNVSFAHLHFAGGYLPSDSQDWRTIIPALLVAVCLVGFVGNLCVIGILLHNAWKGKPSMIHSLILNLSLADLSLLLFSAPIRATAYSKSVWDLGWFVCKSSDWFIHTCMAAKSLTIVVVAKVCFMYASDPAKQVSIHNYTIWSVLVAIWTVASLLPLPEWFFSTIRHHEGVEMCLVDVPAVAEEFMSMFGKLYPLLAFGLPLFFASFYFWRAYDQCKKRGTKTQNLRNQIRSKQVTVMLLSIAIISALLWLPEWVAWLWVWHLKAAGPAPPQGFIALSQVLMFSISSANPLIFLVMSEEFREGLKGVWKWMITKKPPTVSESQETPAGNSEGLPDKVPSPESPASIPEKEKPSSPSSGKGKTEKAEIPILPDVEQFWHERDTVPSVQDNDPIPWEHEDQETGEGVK
FBW7 activator: activators of human E3 ligase FBW7; Q969H0; 0.13% of 650,000 active; AlphaScreen FBW7–phospho-cyclin E peptide binding, activator screen; normalized activity (activation), % at 26.1 µM; AID 1259310; in the data active = normalized activity above about 1.9%;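 note: purified mutant Fbw7 with reduced substrate affinity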
TEAD-YAP block: TEAD-YAP interaction inhibition | 1.4% of 640,000 active | HEK-TIYL cells, TEAD-Gal4/YAP UAS-luciferase luminescence | inhibition, % at 9.12 µM; in the data active = inhibition above about 32%;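 note: 0% = median of test compound wells and 100% = reference inhibitor wells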
MITF inh: human MITF inhibition, primary screen; inhibition, % at 2.6 µM; 0.91% of 650,000 active; AlphaScreen MITF homodimerization, bead proximity signal; O75030; AID 1259374; in the data active = inhibition above about 50%;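 note: 0% = vehicle wells with protein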
MITF inh conf: confirmation of human MITF inhibitors | AlphaScreen MITF homodimerization, biotin/His-MITF beads | inhibition, % at 2.6 µM | 16% of 4,700 active | AID 1259372 | shares compounds with MITF inh;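 active = inhibition above a cutoff derived from the DMSO control wells, cut at about 28% in these data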;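 note: 0% = MITF dimer wells with DMSO only; inhibitors lower the bead chemiluminescence by keeping MITF from dimerizing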
AS interf ctr: AlphaScreen optical interference, counter-screen; inhibition, % at 2.6 µM; 7.6% of 4,700 active; shares compounds with MITF inh; LysRS AlphaScreen counterscreen, signal interference, triplicate; AID 1259376;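 active = inhibition above a cutoff derived from the DMSO control wells, cut at about 30% in these data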
GPR151 conf act: confirmation of human GPR151 activators; shares compounds with GPR151 activ; GPR151 PathHunter beta-arrestin cells, luminescence, 90 min; % of EA-reagent control over plate median; activation, % at 11.2 µM; 6,700 tested, under 10 active; AID 1508609;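 active = mean percent activation across replicates above the confirmation screen cutoff of 4.91%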
GPR119 ag: activates human GPR119 in a GPR151 counter-screen. shares compounds with GPR151 activ. GPR119 PathHunter beta-arrestin cells, luminescence, 90 min; 0 = compound-well median, 100 = enzyme-acceptor control. activation, % at 11.2 µM. 0.3% of 6,700 active. AID 1508611;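 active = mean percent activation in the counterscreen above 29.09%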;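 note: counterscreen on off-target GPR119 to flag nonselective hits from the GPR151 activator screen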
Numbers without * were called inactive.

Results for CCc1nnc(NC(=O)c2sc3nc4c(cc3c2N)CCC4)s1 ?
GPR151 activ: -1; FBW7 activator: 0; TEAD-YAP block: -76; MITF inh: 1

What do the screens show for `COc1ccnc(Cn2c(=O)n(C)c3ncccc32)c1OC`?
GPR151 activ: 2; FBW7 activator: 0; TEAD-YAP block: -1; MITF inh: 10

How did CCOC(=O)c1sc(NC(C)=O)cc1C do in these assays?
GPR151 activ: -1; FBW7 activator: 0; TEAD-YAP block: -5; MITF inh: 11

Results for COC(=O)c1sc2ccccc2c1NC(=O)c1ccc(Oc2ccccc2)cc1 ?
GPR151 activ: 10*; FBW7 activator: 0; TEAD-YAP block: 3; MITF inh: -13; GPR151 conf act: 0; GPR119 ag: 0

How did Cc1ccc(-n2c3c(cc(C(=O)Nc4ccc(Cl)cn4)c2=O)C(=O)CCC3)cc1 do in these assays?
GPR151 activ: 2; FBW7 activator: 0; TEAD-YAP block: 4; MITF inh: 5

What do the screens show for `Cc1ccnc(NC(=O)CCC(=O)N(CC(=O)NCCc2ccccc2)C2CCCC2)c1`?
GPR151 activ: 3; FBW7 activator: 0; TEAD-YAP block: -10; MITF inh: -2

How did CC(C)CC(=O)Nc1nn2c(-c3cccs3)nnc2s1 do in these assays?
GPR151 activ: 5.5*; FBW7 activator: 0; TEAD-YAP block: -8; MITF inh: 0; GPR151 conf act: 0; GPR119 ag: -6

Results for COc1cc(C=Nc2ccc(C)c(F)c2)ccc1OC(C)=O ?
GPR151 activ: 34*; FBW7 activator: 0; TEAD-YAP block: 4; MITF inh: -9; GPR151 conf act: 0; GPR119 ag: -11

What do the screens show for `COc1ccc(Cl)cc1NC(=O)CN1CCN(C)CC1`?
GPR151 activ: 0; FBW7 activator: 0; TEAD-YAP block: 5; MITF inh: 12

How did CC(C)(C)N1CC(CO)OC1c1ccccc1 (centres undefined) do in these assays?
GPR151 activ: 4.9*; FBW7 activator: 0; TEAD-YAP block: 2; MITF inh: 12; GPR151 conf act: -1; GPR119 ag: -5

Results for O=C(COc1ccc(C2CCCCC2)cc1)Nc1ccc(Oc2ccc(Cl)cc2)cc1 ?
GPR151 activ: -1; FBW7 activator: 0; TEAD-YAP block: -20; MITF inh: -5

Results for CCN1CCN(c2nc3c(c(=O)n(C)c(=O)n3C)n2CCSc2ncccn2)CC1 ?
GPR151 activ: 8.0*; FBW7 activator: 0; TEAD-YAP block: 2; MITF inh: -3; GPR151 conf act: 0; GPR119 ag: 4

Results for O=C(NC1CCCCC1)c1nn2c(C(F)(F)F)cc(-c3ccccc3)nc2c1Br ?
GPR151 activ: 5.0*; FBW7 activator: 0; TEAD-YAP block: 1; MITF inh: 0; GPR151 conf act: 0; GPR119 ag: 1

What do the screens show for `CC1=CC(C)(C)NC(=S)N1c1ccc(Cl)cc1`?
GPR151 activ: 1; FBW7 activator: 0; TEAD-YAP block: 6; MITF inh: 15

How did N#C/C(=C/c1ccc(F)cc1)c1ccc(C#N)cc1 do in these assays?
GPR151 activ: 8.3*; FBW7 activator: 0; TEAD-YAP block: -8; MITF inh: 10; GPR151 conf act: 0; GPR119 ag: 1

Results for CCCCN(CC)C(=O)c1ccc([N+](=O)[O-])cc1Cl ?
GPR151 activ: 7.7*; FBW7 activator: 0; TEAD-YAP block: 4; MITF inh: -18; GPR151 conf act: 0; GPR119 ag: -5

What do the screens show for `Cc1ccc(NC(=O)c2cnc(N3CCN(c4ccccn4)CC3)c3ccccc23)cc1F`?
GPR151 activ: 10*; FBW7 activator: 0; TEAD-YAP block: 12; MITF inh: 2; GPR151 conf act: -1; GPR119 ag: -14

What do the screens show for `Cc1ccc([N+](=O)[O-])cc1-c1ccc(/C=C2/C(=O)NC(=O)N(Cc3ccco3)C2=O)o1`?
GPR151 activ: 0; FBW7 activator: 0; TEAD-YAP block: -3; MITF inh: 43

How did CCOC(=O)/C(C(N)=O)=C(\OC)C(=O)CC(=O)c1ccc(C)cc1 do in these assays?
GPR151 activ: 5.5*; FBW7 activator: 0; TEAD-YAP block: 6; MITF inh: 5; GPR151 conf act: 1; GPR119 ag: 7

How did c1cnc2nc(SCc3cn4ccccc4n3)[nH]c2c1 do in these assays?
GPR151 activ: 6.8*; FBW7 activator: 0; TEAD-YAP block: 0; MITF inh: 68*; MITF inh conf: 10; AS interf ctr: 0; GPR151 conf act: 0; GPR119 ag: 7

What do the screens show for `CC(C)=NNC(=O)c1ccc(Cl)cc1`?
GPR151 activ: 12*; FBW7 activator: 0; TEAD-YAP block: -34; MITF inh: 7; GPR151 conf act: 0; GPR119 ag: 2

How did O=C1OC(c2cccc(Cl)c2)=N/C1=C\c1ccc(OCc2ccccc2)cc1 do in these assays?
GPR151 activ: 0; FBW7 activator: 0; TEAD-YAP block: 3; MITF inh: -2

How did CCC[C@@H]1NC(=O)[C@@H]2C[C@H](NCc3cc(C)ccc3F)CN2C1=O do in these assays?
GPR151 activ: 9.4*; FBW7 activator: 0; TEAD-YAP block: -7; MITF inh: -2; GPR151 conf act: 2; GPR119 ag: 11

What do the screens show for `O=C1c2cccc3cccc(c23)C(=O)N1CCN1CCN(CCc2ccccc2)CC1`?
GPR151 activ: 0; FBW7 activator: 0; TEAD-YAP block: 0; MITF inh: 18

What do the screens show for `CC(CC(=O)O)CC(=O)NCc1cccnc1` (centres undefined)?
GPR151 activ: 0; FBW7 activator: 0; TEAD-YAP block: 7; MITF inh: 6

What do the screens show for `O=C(NCCc1nnc2n1CCN(Cc1ccccc1-c1ccco1)CC2)C1CCCO1` (centres undefined)?
GPR151 activ: 7.1*; FBW7 activator: 0; TEAD-YAP block: 1; MITF inh: 13; GPR151 conf act: 2; GPR119 ag: 13

What do the screens show for `CCCN(CC1CC1)C(=O)C1CCN(Cc2ccc(C)cc2)CC1`?
GPR151 activ: 5.2*; FBW7 activator: 0; TEAD-YAP block: 3; MITF inh: 53*; MITF inh conf: 12; AS interf ctr: 7; GPR151 conf act: -1; GPR119 ag: -2

What do the screens show for `CCc1cccc(NC(=O)C2CCCC2)c1`?
GPR151 activ: 10*; FBW7 activator: 0; TEAD-YAP block: -17; MITF inh: 7; GPR151 conf act: 0; GPR119 ag: -11
